SMILES strings stand for the structures.

Sequence of 5-HT1A receptor (P08908 whole entry, looked up): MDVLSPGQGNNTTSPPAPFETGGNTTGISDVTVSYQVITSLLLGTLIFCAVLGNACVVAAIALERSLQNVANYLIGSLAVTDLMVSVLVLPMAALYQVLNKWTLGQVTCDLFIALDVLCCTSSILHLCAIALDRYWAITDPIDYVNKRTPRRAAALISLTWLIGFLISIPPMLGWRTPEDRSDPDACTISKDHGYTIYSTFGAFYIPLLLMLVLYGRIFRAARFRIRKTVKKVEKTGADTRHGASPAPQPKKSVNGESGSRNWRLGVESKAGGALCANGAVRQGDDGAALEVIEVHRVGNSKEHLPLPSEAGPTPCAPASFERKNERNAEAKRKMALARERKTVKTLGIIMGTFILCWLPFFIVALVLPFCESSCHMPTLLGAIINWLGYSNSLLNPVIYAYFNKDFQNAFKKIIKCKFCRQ

This assay concerns the target 5-HT1A receptor (human, UniProt P08908). The assay can be described thus: primary screen, binary call; higher = more effect of the substance. Particulars: 10 µM; call rule not given here. Details: hit call from the mean of at least two separate experiments. As to the method: GPCR radioligand binding assays were performed in HEK293 cells with stable expression of human 5-HT1A, 5-HT6, and 5-HT7b receptors (prepared with the use of Lipofectamine 2000). Non-specific binding was defined with 10 µM of 5-HT in 5-HT1AR and 5-HT7R binding experiments, whereas 10 µM of mianserin was used in 5-HT6R assays, respectively. Each compound was tested at 10 µM concentration. Results were expressed as means of at least two separate experiments.
In the case of `Oc1nnc(-c2ccccc2)o1`, the 5-HT1 is 0 (inactive).

As for `O=C(c1ccncc1)N1CCNCC1`, the 5-HT1 was 0 (inactive). Take `N#CC1CCS(=O)(=O)C1` (stereo not shown): the 5-HT1 was 0 (inactive). On to `O=C(Nc1ccccc1)C1CC1`, for which the 5-HT1 is 0 (inactive). For `COc1cccc(NC2=NCCCCC2)c1`, the 5-HT1 is 0 (inactive). Take `O=C(O)CC1CCC(=O)N1` (stereo not shown): the 5-HT1 is 0 (inactive). Consider `c1ccc2sc(N3CCNCC3)nc2c1`, for which the 5-HT1 is 1 (active). In the case of `Cc1cc(C)c2c(=O)[nH]n(C)c2n1` it was 0 (inactive). Consider `CC1(C)OC(=O)c2cc(Br)c(O)cc2O1`, for which the 5-HT1 was 0 (inactive). To `Cc1cc(N)no1` belongs 0 (inactive). With `O=C1CCN(c2ccccn2)CC1`, the 5-HT1 was 0 (inactive). In the case of `COc1ccc(C2=CCNCC2)cc1` it was 0 (inactive); in that of `O=c1[nH]c2c(s1)CCC2`, 0 (inactive); in that of `Cc1cnc(C(F)(F)F)cn1`, 0 (inactive). With `Fc1ccc(CC2CCCNC2)cc1` (stereo not shown), the 5-HT1 is 0 (inactive). Regarding `CN(C)c1cc(CN)ccn1`, the 5-HT1 is 0 (inactive).

Consider `Cc1ccc(CCNc2ccccc2)cn1`, for which the 5-HT1 was 0 (inactive). `CS(=O)(=O)Nc1ccc(C(=O)O)cc1`: the 5-HT1 was 0 (inactive). Turning to `CCCN1C(=O)CC(=O)NC1=S`, the 5-HT1 is 0 (inactive). For `Oc1ccc(C2CCNCC2)cc1`, the 5-HT1 was 0 (inactive). With `CCc1nccn1CC(=O)O`, the 5-HT1 was 0 (inactive). Turning to `O=C(c1ccccc1)N1CCC(CO)CC1`, the 5-HT1 was 0 (inactive).

With `NC1CCc2ccccc21` (stereo not shown), the 5-HT1 is 0 (inactive). In the case of `Cn1c(N)nc2ccccc21`, the 5-HT1 was 0 (inactive). As to `O=C(O)C1CCN(c2ncccn2)CC1`, the 5-HT1 was 0 (inactive). With `O=C1CNCCN1c1ccccc1`, the 5-HT1 is 0 (inactive).

For the molecule `COC(=O)c1c(C)nc(C2CC2)[nH]c1=O`, the 5-HT1 was 0 (inactive). For `O=C(CN1CCNCC1)c1ccccc1`, the 5-HT1 was 0 (inactive). In the case of `CCc1ccc(NC2=NCCCS2)cc1` it was 0 (inactive). To `O=C1CCC(=O)N(c2ccccc2)N1` belongs 0 (inactive); to `CCN(CC)c1cccc(C)c1`, 0 (inactive). `c1cnc2c(c1)NCCC2`: the 5-HT1 is 0 (inactive). On to `CN1CC(=O)NC1=O`, for which the 5-HT1 was 0 (inactive). Consider `O=C(CN1CCCC1)c1ccccc1Cl`, for which the 5-HT1 is 1 (active). In the case of `O=C(O)c1ccc(CN2CCOCC2)cc1` it was 0 (inactive); in that of `CC(=O)c1ccc2c(c1)CNCC2`, 0 (inactive). With `C1=C[C@H]2O[C@@H]1c1ccccc12`, the 5-HT1 was 0 (inactive).

Turning to `O=C(O)c1cnc(-c2ccccc2)s1`, the 5-HT1 was 0 (inactive).

On to `Nc1ccc(-c2ccccc2)cc1C(=O)O`, for which the 5-HT1 is 0 (inactive). For the molecule `COc1ccc(CN2CCNCC2)cc1F`, the 5-HT1 was 0 (inactive).
